Laboratory results: the supplement of paper PMC11732987, “Enantioselective OTUD7B fragment discovery through chemoproteomics screening and high-throughput optimisation” (Communications Chemistry, 2025)

Key:
Assay in all cases: log2 ratio of Biotin-Ahx-Ub-VS probe labelling (fragment/DMSO); higher = less target engagement (more negative = stronger competition), active = hit call of the paper (q ≤ 0.05, log2 ratio ≤ -1)
Settings in all cases: compound concentration: 200 uM; treatment time: 3 h
[1] = biological target: USP16 (UniProt Q9Y5T5)
Sequence of USP16 (Q9Y5T5 whole entry, looked up, the tested form may be a part): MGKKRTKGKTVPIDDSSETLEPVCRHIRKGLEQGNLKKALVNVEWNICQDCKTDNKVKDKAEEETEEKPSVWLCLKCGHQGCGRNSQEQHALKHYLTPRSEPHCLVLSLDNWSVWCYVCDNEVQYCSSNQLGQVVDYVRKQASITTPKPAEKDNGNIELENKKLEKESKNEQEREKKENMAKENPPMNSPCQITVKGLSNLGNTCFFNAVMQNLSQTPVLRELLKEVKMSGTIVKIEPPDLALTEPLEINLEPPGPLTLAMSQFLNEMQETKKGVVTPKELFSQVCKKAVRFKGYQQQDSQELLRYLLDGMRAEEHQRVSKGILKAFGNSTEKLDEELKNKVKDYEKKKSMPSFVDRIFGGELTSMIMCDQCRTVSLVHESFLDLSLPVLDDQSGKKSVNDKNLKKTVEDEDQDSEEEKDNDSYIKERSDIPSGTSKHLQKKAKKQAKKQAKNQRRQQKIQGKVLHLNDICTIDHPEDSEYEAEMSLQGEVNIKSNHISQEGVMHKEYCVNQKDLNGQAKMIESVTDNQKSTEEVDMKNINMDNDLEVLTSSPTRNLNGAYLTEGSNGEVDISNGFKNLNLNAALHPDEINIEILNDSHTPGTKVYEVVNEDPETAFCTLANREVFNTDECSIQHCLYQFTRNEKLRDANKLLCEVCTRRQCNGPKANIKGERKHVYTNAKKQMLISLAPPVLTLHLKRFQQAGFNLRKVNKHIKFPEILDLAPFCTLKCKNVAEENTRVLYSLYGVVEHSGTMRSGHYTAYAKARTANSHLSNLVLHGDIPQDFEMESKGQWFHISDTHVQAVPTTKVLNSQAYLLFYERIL
Outline: (§1)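 Labelled DUBs were enriched with NeutrAvidin, digested with LysC and trypsin, and run by diaPASEF LC-MS/MS. The labelling used Biotin-Ahx-Ub-VS at 0.5 µM final for 1 h on HEK293T lysate (495 µg per sample) previously treated in triplicate with fragment at 200 µM or vehicle for 3 h. Values are average log2 fragment/vehicle ratios by unpaired t-test on global-median-normalised Spectronaut quantities of proteins with ≥2 unique peptides.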

[2] = biological target: T1, USP19 (UniProt O94966)
T1 sequence (whole entry): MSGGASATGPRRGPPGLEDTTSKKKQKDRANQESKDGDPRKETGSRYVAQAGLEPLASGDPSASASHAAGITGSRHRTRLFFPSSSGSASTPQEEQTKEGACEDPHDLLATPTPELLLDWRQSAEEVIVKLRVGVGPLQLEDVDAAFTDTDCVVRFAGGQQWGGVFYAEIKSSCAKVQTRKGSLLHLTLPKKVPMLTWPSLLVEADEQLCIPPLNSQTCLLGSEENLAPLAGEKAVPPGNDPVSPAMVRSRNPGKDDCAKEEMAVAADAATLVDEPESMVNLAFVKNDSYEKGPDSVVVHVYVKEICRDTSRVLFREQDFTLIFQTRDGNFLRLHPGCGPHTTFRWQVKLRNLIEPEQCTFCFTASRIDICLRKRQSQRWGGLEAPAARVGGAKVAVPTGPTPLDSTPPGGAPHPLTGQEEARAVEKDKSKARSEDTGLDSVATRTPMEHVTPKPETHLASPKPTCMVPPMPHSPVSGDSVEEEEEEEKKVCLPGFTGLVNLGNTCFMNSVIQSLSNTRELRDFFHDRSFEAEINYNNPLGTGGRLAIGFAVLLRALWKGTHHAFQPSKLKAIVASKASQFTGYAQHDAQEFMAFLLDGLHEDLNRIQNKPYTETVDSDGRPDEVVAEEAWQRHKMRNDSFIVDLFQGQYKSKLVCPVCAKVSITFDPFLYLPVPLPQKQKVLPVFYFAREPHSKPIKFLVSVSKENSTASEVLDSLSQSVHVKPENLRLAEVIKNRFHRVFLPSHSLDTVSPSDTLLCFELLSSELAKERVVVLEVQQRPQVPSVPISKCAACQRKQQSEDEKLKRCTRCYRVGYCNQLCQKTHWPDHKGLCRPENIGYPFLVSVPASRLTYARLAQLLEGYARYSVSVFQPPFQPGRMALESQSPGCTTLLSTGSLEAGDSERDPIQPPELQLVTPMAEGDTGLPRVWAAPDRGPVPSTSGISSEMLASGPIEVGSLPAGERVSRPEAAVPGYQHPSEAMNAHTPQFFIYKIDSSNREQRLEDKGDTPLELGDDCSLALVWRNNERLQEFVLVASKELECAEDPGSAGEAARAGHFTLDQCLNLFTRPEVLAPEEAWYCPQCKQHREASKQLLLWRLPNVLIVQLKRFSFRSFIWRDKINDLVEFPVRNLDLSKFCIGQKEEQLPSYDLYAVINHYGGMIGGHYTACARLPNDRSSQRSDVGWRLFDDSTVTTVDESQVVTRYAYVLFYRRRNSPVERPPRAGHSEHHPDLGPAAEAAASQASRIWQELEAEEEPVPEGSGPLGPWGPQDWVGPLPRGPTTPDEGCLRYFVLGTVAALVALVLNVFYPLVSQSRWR
Outline: as §1

[3] = biological target: USP24 (UniProt Q9UPU5)
Sequence of USP24 (Q9UPU5 whole entry): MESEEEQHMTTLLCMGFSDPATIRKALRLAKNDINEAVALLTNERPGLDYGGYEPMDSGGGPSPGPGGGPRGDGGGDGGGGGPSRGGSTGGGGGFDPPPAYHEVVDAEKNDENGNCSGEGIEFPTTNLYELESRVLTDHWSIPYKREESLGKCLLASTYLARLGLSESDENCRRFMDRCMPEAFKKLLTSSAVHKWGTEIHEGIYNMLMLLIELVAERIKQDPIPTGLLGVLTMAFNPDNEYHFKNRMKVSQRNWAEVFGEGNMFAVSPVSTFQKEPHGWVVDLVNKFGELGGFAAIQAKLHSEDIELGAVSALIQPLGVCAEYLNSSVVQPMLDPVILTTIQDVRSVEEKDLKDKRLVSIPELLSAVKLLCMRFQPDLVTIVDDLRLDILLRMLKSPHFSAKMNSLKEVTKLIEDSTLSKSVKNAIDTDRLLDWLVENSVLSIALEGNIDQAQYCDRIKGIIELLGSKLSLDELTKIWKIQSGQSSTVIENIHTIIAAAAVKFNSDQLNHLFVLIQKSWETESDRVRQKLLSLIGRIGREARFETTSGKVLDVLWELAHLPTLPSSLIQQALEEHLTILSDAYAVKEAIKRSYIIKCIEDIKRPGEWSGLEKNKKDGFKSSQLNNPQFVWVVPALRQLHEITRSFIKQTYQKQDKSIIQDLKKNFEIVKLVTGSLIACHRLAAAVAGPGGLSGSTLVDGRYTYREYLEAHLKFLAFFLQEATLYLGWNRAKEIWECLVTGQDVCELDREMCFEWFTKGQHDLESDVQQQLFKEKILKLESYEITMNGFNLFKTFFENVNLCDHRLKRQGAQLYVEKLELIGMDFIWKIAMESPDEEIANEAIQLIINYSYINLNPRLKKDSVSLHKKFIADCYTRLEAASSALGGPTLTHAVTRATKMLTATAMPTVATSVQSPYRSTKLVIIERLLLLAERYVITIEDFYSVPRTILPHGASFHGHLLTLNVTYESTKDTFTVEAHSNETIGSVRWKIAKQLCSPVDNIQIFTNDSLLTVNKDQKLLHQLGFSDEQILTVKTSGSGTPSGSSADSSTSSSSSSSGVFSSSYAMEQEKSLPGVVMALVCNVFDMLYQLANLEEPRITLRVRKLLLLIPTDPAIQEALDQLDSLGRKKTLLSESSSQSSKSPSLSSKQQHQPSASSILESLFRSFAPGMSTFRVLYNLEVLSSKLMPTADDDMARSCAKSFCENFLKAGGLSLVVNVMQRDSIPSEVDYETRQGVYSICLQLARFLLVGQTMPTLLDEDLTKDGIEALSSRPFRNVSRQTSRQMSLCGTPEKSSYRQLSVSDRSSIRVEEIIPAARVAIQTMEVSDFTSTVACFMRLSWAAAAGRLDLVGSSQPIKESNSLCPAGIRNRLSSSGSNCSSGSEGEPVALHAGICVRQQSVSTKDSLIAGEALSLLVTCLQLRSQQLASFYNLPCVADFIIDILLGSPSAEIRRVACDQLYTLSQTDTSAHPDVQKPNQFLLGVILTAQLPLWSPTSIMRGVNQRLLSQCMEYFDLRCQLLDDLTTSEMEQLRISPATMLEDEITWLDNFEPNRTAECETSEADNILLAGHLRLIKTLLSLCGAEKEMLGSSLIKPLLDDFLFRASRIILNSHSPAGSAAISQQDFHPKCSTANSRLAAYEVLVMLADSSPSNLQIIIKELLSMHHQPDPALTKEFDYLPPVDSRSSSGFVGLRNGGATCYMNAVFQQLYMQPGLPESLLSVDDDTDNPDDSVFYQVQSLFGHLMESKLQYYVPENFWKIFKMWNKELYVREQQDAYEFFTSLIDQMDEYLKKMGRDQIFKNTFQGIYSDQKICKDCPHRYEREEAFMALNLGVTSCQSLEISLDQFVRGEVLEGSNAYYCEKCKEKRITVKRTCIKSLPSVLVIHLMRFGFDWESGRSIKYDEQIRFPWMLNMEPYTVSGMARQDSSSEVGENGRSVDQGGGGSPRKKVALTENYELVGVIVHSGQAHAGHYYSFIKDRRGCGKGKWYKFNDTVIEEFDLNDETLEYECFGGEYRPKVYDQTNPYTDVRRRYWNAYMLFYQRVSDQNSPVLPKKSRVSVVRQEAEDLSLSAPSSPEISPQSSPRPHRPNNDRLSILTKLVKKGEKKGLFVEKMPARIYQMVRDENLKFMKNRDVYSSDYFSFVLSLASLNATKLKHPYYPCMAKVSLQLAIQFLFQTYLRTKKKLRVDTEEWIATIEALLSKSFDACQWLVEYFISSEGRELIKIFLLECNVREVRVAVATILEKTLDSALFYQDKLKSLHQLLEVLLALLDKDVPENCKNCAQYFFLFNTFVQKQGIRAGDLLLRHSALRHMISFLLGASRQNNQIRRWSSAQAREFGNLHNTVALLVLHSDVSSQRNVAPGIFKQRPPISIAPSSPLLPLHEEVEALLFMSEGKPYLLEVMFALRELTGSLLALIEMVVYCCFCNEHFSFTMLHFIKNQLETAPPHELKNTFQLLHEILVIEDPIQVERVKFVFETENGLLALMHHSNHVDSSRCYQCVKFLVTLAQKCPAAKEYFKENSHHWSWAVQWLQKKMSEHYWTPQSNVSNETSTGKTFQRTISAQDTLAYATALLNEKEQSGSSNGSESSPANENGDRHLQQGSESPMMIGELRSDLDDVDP
Outline: as §1

[4] = biological target: T2, USP25 (UniProt Q9UHP3)
T2 sequence (whole entry): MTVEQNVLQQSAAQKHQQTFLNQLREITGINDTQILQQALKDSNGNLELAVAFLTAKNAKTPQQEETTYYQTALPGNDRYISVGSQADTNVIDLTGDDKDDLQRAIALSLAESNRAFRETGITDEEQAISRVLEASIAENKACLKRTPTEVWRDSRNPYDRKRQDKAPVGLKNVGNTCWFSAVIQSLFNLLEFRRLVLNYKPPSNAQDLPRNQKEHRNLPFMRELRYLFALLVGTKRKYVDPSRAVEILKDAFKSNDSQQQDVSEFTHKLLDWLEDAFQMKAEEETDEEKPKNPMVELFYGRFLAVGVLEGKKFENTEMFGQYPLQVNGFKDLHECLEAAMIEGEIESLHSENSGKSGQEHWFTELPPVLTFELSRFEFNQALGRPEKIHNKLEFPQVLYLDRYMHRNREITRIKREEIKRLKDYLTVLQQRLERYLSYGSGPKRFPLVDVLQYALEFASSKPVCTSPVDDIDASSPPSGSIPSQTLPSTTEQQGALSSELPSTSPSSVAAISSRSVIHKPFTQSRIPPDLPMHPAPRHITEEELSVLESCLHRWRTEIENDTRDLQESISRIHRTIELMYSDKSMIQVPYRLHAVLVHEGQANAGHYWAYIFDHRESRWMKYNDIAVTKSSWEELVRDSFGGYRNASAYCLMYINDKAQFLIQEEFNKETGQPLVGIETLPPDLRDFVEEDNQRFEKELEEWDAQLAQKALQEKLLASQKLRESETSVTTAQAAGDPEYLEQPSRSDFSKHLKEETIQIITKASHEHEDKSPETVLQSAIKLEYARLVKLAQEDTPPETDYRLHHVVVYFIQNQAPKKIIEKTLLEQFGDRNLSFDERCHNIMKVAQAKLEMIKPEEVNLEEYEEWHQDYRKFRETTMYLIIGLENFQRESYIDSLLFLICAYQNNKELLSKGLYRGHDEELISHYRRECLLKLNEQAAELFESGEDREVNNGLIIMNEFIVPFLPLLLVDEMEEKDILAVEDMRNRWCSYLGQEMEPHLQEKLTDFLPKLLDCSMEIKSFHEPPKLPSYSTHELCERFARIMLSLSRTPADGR
Outline: as §1

[5] = biological target: T3, USP28 (UniProt Q96RU2)
T3 sequence (whole entry): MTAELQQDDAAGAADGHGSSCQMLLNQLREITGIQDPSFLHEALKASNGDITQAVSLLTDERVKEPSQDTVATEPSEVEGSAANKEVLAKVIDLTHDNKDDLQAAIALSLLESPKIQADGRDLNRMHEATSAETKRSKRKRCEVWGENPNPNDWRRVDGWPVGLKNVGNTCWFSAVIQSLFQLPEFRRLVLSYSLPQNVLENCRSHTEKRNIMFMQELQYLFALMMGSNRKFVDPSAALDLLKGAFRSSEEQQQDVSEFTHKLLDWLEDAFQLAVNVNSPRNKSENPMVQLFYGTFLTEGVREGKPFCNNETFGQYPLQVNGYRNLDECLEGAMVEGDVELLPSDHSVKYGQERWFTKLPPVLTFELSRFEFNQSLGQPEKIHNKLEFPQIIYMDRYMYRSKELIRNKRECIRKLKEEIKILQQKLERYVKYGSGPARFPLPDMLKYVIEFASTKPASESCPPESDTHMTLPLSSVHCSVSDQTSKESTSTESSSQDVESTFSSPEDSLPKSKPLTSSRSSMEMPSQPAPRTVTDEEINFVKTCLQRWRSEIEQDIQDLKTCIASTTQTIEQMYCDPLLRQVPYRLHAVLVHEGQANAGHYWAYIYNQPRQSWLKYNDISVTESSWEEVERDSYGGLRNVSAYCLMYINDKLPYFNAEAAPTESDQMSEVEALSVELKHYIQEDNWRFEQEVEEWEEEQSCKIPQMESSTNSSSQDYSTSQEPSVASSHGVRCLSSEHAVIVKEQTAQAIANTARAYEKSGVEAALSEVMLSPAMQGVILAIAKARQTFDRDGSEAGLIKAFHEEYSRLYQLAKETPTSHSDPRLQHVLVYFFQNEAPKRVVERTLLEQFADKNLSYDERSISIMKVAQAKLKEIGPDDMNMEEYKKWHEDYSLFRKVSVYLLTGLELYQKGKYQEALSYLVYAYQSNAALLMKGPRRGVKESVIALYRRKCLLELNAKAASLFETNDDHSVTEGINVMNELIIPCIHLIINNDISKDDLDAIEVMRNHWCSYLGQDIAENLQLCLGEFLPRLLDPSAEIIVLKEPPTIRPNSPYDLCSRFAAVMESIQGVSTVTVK
Outline: as §1

Measured: log2 ratio of Biotin-Ahx-Ub-VS probe labelling

CCCn1nccc1NC(=O)CCl
inactive: [1] -0.307 | [2] -0.237 | [3] -0.693 | [4] -0.184 | [5] -0.445
